Reference: PubChem BioAssay (NCATS)
Inconclusive results are not listed. Active and inactive are the calls of the source. Unless noted, calls follow the shape of the dose curve; as a rule, active = well fitted curve in the direction sought with a large enough effect; inconclusive = small, poorly fitted or top-dose-only effect, or another doubt; inactive = no such curve, though single readings can be large; an effect the other way counts as inactive or inconclusive.

Experiments:
[1] = Cytometric Cell-Based qHTS for Inhibitors of the mTORC1 Signaling Pathway in MEF (Tsc2-/-, p53-/-) Cells (AID 2660);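 also: Tsc2 and p53 null MEFs carrying empty vector with compound for 24 h; percent of cells above a phospho-rpS6 to PI ratio cutoff in each well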
Method in brief: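 Cells are plated, treated with compound for 24 hrs at 37 degree Celsius, then fixed, blocked and immunostained for phospho-rpS6 Ser235/236. Propidium iodide counterstain follows. Per-well % positive cells is derived from the PI-normalized phospho-S6 signal.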

[2] = High Content Imaging Cell-Based qHTS for Inhibitors of the mTORC1 Signaling Pathway in MEF (Tsc2-/-, p53-/-) Cells (AID 2666); details: at 38.3 µM (top of the series);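 also: percent of cells scored positive for phospho-rpS6 Ser235/236 immunostaining by imaging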
Method in brief: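 Tsc2-/-, p53-/- MEFs (empty-vector stable) grown in DMEM + 10% FBS were exposed to compounds for 24 hrs at 37 degree Celsius, fixed, and stained with Alexa-488 anti-phospho-rpS6 Ser235/236 plus Hoechst. Imaging gave the percentage of positive cells per well.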

[3] = High Content Imaging Cell-Based qHTS for Inhibitors of the mTORC1 Signaling Pathway in MEF Cells (AID 2667);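 also: Tsc2-/- p53-/- MEFs stably re-expressing wild-type Tsc2 exposed 24 h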
Method in brief: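 Tsc2-/-, p53-/- MEFs stably re-expressing WT Tsc2, grown in DMEM + 10% FBS, were treated with compounds for 24 hrs at 37 degree Celsius, fixed, and stained with Alexa-488 phospho-rpS6 Ser235/236 antibody plus Hoechst; results given as % positive cells.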

[4] = Cytometry Cell-Based qHTS for Inhibitors of the mTORC1 Signaling Pathway in MEF cells (AID 2668);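 also: Tsc2-/- p53-/- mouse embryonic fibroblasts stably re-expressing wild-type Tsc2; percent cells positive for phospho-rpS6 Ser235/236 relative to propidium iodide stain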
Method in brief: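 WT MEFs (Tsc2-/-, p53-/- stably re-expressing WT Tsc2) in DMEM + 10% FBS received compounds 24 hrs after plating, for 24 hrs at 37 degree Celsius. Fixed cells stained with Alexa-488 anti-phospho-rpS6 Ser235/236 and propidium iodide; laser-scanning cytometry read-out.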

[5] = target: Ubiquitin carboxyl-terminal hydrolase 2 (Homo sapiens) (UniProt O75604); experiment: qHTS Validation Assay for Inhibitors of Ubiquitin-specific Protease USP2a Using CHOP2 as the Reporter (AID 463106)
Method in brief: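 Readout was coupled fluorescence (Ex 485/Em 531 nm), read 60 min after adding 25 nM final Ub-CHOP2 and 25 nM reporter substrate. Beforehand, 10 nM final USP2 core had 30 min at RT with compound in pH 8.0 buffer. Curves were fitted after normalization to NEM and flagged for artifacts using time-zero reads.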

[6] = target: DNA polymerase III PolC-type (Bacillus subtilis (strain 168)) (UniProt P13267); experiment: qHTS Validation Assay for the Inhibitors of DNA Replication in Gram-Positive Bacteria (AID 485295);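 also: PicoGreen fluorescence of double-stranded DNA made on primed circular M13 template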
Method in brief: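 Reconstituted B. subtilis holoenzyme (Pol III, beta clamp, SSB, primase) was preincubated with compound at room temperature, then given single-stranded circular M13Gori plus dNTPs and NTPs. EDTA-containing PicoGreen stopped the reaction, and dsDNA product was read by fluorescence.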

[7] = target: Tumor susceptibility gene 101 protein (Homo sapiens) (UniProt Q99816); experiment: qHTS Validation Assay for Iinhibitors of HIV-1 Budding by Blocking the Interaction of PTAP/TSG101 (AID 485342; calls by dose curve)
Method in brief: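 Tsg101 binding domain (10 uM final) in pH 7.5 HEPES/NaCl/Tween 20/EDTA/TCEP buffer was mixed with pin-transferred compounds, then FITC-labeled PTAP peptide (50 nM final) was added; after 20 min at r.t., fluorescence polarization was read.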

[8] = target: Beta-2 adrenergic receptor (Homo sapiens) (UniProt P07550); experiment: qHTS validation assay of beta-arrestin-biased ligands of beta2-adrenergic receptor (AID 485366)
Method in brief: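 Compound series up to 46 microM applied to beta2-AR/beta-arrestin Tango cells, 18 hr, 37 degrees C, 5% CO2. Read-out: tTA-driven luciferase luminescence, converted to %Activity; concentration-response curves assigned curve classes.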

[9] = qHTS Validation Assay to Find Inhibitors of Chronic Active B-Cell Receptor Signaling (AID 485345; active = well fitted curve in the direction sought with a large enough effect in the main read-out, with a control signal flat, not every such curve was filed as active)
Method in brief: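 Read-out: ratio of filter-corrected green (IkappaBalpha fusion) to red (native) luciferase signal in doxycycline-induced TMD8 cells after 4 h at 37C. Titration spanned 46 uM–3 nM; Data were normalised to basal cells and 10 uM MG-132 wells.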

[10] = target: ATP-dependent 6-phosphofructokinase (Trypanosoma brucei brucei) (UniProt O15648); experiment: qHTS Validation Assay to Find Inhibitors of T. brucei phosphofructokinase (AID 485368)
Method in brief: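 qHTS format, up to 57 uM. PFK 1.25 nM; F6P 0.5 mM; ATP 0.1 mM; 5 mM MgCl2, 0.01% Tween20, 0.1% BSA; 0.1 M TEA pH 8.0; 45 min RT; ADP-Glo readout; no-enzyme control = full inhibition.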

[11] = qHTS Assay for Identification of Small Molecule Inducers of Hypoxia Response (AID 2120; active = well fitted curve in the direction sought with a large enough effect in the signal ratio, with a control signal flat, not every such curve was filed as active; the % refers to the signal ratio)
Method in brief: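 Read-out: CCF4 FRET emission ratio 460nm/530nm (excitation 405nm), converted to %Activity, with AC50 fitted across a compound titration. ME-180 cells carried an HRE-driven beta-lactamase reporter; compound exposure 17 h, 37 degrees C.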

[12] = qHTS for differential inhibitors of proliferation of Plasmodium falciparum line D10 (AID 1877);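 also: parasites grown with compound for 72 h before DNA staining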
[13] = qHTS for differential inhibitors of proliferation of Plasmodium falciparum line Dd2 (AID 1882);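 also: compound exposure of 72 h on infected erythrocytes; nearly all actives have a fitted effect of over 65% in size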
Method in brief: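 RBC culture, 0.3% parasitemia / 2.5% Hct final; cpd added by pin tool in DMSO; 72 h, 37 C, 5% CO2; lysis buffer + SYBR Green I, o/n RT dark; FI 485/535; norm. to artemisinin 0.29 uM and DMSO.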

[14] = qHTS for differential inhibitors of proliferation of Plasmodium falciparum line W2 (AID 1883);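 also: parasites grown with compound for 72 h before lysis and staining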
[15] = qHTS for differential inhibitors of proliferation of Plasmodium falciparum line HB3 (AID 1886);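 also: parasites grown with compound for 72 h before SYBR Green readout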
[16] = target: Ferritin light chain (Equus caballus) (UniProt P02791); experiment: qHTS Validation Assay for Identification of Novel General Anesthetics (AID 2323)
Method in brief: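 Competitive displacement of profluorescent 1-aminoanthracene (1-AMA, 50% saturated solution in PBS) from 10 uM horse-spleen apoferritin. Compounds incubated 10 min at room temperature; fluorescence read at 380 nm excitation/535 nm emission, normalized to free 1-AMA and complex, fitted with four-parameter Hill equation.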

[17] = target: ATP-dependent DNA helicase Q1 (Homo sapiens) (UniProt P46063); experiment: qHTS Validation Assay for Inhibitors of RecQ-Like Dna Helicase 1 (RECQ1) (AID 2353)
Method in brief: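 RECQ1T1 50 nM; forked duplex (20 bp + 30-nt ss tails) 200 nM, ATP 2 mM final; pH 8.0, 2 mM MgCl2, 2.5 ug/ml poly(dI-dC); 15 min compound preincubation; discontinuous kinetic read over 2 h at RT.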

[18] = target: RecQ-like DNA helicase BLM (Homo sapiens) (UniProt P54132); experiment: qHTS Validation Assay for Inhibitors of Bloom's syndrome helicase (BLM) (AID 2364)
Method in brief: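 Forked 20-bp duplex substrate (200 nM, TAMRA/BHQ-2) plus 2 mM ATP added after 15 min compound preincubation with 50 nM enzyme, pH 8.0, poly(dI-dC) 2.5 ug/ml. Strand separation followed by fluorescence (525/598 nm) over 2 h, normalized to enzyme-free and DMSO controls.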

[19] = Validation screen for small molecules that induce DNA re-replication in MCF 10A normal breast cells (AID 463097); also: nearly all actives have a fitted effect of over 60% in size
Method in brief: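 Readout: Hoechst nuclear fluorescence intensity, 405 ex / 500-530 em, by scanning plate imager; re-replication scored as increase in nuclei with elevated DNA content. Cells exposed to compound 48 hr, 37 C, 5% CO2 beforehand.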

[20] = Quantitative high throughput screen for delayed death inhibitors of the malarial parasite plastid, 96 hour incubation (AID 488745);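 also: luciferase-expressing P. falciparum in erythrocytes at 2% hematocrit and 0.1% parasitemia; nearly all actives have a fitted effect of over 70% in size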
Method in brief: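 Luciferase-expressing P. falciparum, infected RBCs 2% Hct/0.1% parasitemia (final); 96 h cpd exposure, 37 C, 5% CO2; RPMI 1640 + 0.5% Albumax, bicarbonate, gentamycin. Readout: luminescence loss = growth inhibition.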

Measured: outcome

Sequence of Beta-2 adrenergic receptor (Homo sapiens) (P07550 whole entry, looked up): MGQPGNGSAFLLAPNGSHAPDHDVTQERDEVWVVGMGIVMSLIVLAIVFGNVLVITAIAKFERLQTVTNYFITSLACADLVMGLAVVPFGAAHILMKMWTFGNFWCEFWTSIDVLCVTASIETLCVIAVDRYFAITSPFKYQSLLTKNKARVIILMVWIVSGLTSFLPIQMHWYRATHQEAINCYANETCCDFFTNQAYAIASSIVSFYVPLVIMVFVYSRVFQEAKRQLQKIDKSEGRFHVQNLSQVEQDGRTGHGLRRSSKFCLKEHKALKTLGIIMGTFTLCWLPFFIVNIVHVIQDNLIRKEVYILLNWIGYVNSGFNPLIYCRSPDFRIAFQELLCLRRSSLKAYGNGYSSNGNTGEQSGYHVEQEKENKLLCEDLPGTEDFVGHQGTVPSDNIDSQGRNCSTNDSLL
Sequence of Ubiquitin carboxyl-terminal hydrolase 2 (Homo sapiens) (O75604 whole entry, looked up): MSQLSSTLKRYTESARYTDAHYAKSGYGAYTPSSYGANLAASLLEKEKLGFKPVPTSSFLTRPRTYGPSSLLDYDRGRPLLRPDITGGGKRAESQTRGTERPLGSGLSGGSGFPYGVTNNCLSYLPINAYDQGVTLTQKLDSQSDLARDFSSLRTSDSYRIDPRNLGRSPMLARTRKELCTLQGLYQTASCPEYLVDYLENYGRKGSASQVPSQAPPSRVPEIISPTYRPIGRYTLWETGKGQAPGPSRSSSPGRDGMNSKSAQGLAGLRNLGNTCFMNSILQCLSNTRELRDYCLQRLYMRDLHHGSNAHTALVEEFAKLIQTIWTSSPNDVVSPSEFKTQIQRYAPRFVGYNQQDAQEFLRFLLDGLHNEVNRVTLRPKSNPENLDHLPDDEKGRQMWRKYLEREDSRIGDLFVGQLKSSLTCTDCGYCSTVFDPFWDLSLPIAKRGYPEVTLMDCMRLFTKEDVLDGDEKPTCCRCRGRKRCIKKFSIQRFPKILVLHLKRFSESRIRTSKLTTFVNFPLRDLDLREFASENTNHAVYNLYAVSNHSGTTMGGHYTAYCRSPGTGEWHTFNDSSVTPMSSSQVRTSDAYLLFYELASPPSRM
Sequence of DNA polymerase III PolC-type (Bacillus subtilis (strain 168)) (P13267 whole entry, looked up): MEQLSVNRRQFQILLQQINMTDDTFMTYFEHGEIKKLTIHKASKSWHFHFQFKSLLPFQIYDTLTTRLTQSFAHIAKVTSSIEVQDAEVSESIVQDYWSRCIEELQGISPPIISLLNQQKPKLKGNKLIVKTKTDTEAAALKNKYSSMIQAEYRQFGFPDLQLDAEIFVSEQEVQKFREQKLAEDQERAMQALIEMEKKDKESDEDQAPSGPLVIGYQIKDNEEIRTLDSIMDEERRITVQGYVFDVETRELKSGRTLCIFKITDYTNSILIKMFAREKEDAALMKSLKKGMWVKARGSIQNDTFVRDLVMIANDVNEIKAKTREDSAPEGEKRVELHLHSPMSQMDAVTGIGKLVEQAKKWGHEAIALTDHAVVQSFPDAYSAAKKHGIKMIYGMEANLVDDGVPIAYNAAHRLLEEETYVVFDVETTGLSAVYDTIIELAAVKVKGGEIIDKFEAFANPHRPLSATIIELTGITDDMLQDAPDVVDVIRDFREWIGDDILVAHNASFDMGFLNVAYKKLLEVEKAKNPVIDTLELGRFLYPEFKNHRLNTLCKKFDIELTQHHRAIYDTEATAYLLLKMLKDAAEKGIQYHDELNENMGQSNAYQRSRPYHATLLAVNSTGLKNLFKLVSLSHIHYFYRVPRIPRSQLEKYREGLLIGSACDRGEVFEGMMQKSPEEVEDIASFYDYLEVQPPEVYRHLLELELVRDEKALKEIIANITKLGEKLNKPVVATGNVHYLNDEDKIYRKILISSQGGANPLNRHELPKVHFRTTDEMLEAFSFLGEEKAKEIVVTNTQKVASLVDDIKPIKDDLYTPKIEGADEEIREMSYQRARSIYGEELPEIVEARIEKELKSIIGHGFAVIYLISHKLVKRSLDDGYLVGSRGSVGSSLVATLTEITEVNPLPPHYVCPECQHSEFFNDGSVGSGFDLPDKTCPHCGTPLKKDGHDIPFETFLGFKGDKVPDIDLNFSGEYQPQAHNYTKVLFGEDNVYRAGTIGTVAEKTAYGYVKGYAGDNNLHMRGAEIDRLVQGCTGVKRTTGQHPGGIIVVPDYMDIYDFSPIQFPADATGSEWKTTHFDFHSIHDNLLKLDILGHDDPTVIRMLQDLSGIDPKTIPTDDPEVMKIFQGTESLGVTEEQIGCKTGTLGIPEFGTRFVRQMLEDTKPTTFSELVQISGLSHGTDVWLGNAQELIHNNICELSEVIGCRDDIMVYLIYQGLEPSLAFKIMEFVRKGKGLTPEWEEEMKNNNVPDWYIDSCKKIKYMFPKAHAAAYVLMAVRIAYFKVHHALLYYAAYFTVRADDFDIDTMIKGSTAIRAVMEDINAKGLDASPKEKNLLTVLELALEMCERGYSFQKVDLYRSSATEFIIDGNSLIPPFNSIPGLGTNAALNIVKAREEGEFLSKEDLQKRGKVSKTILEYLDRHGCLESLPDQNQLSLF
Sequence of Tumor susceptibility gene 101 protein (Homo sapiens) (Q99816 whole entry, looked up, the tested form may be a part): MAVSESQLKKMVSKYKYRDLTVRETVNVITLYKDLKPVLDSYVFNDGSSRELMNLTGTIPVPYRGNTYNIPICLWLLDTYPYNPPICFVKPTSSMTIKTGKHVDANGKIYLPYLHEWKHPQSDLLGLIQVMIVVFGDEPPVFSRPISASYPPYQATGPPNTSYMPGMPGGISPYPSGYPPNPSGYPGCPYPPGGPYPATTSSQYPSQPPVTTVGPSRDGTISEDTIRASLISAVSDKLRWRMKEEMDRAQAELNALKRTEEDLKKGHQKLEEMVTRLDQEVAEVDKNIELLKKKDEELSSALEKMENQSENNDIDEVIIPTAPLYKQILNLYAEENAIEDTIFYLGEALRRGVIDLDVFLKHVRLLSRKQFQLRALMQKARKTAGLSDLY
Sequence of Ferritin light chain (Equus caballus) (P02791 2-175 limits assumed): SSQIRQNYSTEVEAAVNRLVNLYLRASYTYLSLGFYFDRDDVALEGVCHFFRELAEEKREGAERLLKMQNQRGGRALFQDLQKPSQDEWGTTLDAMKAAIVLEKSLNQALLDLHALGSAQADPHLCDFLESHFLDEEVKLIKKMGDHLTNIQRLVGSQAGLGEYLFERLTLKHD
Sequence of ATP-dependent 6-phosphofructokinase (Trypanosoma brucei brucei) (O15648 whole entry, looked up): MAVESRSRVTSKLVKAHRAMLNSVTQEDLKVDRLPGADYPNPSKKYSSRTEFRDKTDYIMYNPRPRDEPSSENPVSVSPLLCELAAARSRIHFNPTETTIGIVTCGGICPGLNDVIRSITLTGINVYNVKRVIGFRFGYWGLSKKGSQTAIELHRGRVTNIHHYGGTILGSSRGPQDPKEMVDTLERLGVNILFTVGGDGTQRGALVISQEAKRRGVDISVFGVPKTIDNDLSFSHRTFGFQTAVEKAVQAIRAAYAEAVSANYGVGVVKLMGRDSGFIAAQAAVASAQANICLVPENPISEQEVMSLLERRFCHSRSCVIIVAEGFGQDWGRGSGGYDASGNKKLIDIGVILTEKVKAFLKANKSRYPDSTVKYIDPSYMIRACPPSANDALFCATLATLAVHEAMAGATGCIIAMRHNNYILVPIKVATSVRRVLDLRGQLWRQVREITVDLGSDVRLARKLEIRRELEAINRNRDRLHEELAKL
Sequence of ATP-dependent DNA helicase Q1 (Homo sapiens) (P46063 whole entry, looked up): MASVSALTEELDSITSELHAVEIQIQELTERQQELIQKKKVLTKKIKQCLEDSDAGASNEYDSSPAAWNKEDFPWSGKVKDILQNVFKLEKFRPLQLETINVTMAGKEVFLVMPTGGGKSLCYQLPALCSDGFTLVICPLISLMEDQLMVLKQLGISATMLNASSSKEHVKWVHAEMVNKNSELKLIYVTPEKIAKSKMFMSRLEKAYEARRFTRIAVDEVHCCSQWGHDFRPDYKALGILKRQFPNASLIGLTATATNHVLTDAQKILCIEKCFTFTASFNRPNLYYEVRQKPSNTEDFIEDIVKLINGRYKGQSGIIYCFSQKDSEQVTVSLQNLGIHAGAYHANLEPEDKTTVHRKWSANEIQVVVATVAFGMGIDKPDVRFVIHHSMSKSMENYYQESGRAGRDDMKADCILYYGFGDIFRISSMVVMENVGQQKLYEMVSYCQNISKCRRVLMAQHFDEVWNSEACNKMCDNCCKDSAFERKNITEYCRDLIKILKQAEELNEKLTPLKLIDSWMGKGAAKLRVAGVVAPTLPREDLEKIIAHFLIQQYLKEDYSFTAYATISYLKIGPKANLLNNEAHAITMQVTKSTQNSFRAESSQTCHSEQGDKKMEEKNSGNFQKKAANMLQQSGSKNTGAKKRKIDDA

COc1ccc2cc([S+]([O-])Cc3ncc(C)c(OC)c3C)nc2c1
inactive: [1] | [2] | [3] | [4] | [5] | [6] | [7] | [8]

O=c1[nH]c(=O)n([C@H]2C[C@@H](O)[C@@H](CO)O2)cc1C=CBr
inactive: [1] | [2] | [3] | [4] | [5] | [6] | [7] | [9] | [8] | [10]

CN[C@H](CC(C)C)C(=O)N[C@H]1C(=O)N[C@@H](CC(N)=O)C(=O)N[C@@H]2C(=O)N[C@H]3C(=O)N[C@H](C(=O)N[C@H](C(=O)O)c4cc(O)cc(O)c4-c4cc3ccc4O)[C@H](O)c3ccc(c(Cl)c3)Oc3cc2cc(c3O[C@@H]2O[C@H](CO)[C@@H](O)[C@H](O)[C@@H]2O[C@H]2C[C@](C)(N)[C@H](O)[C@H](C)O2)Oc2ccc(cc2Cl)[C@H]1O
inactive: [1] | [2] | [3] | [4] | [5] | [6] | [7] | [9] | [8]

Cc1cc(O)c2c(c1)C(=O)c1cccc(O)c1C2=O
inactive: [11]

N=c1ccn2c(n1)O[C@H]1[C@@H](O)[C@@H](CO)O[C@H]12
inactive: [12] | [13] | [14] | [15] | [16] | [17] | [18] | [19] | [20]
